Assay [1] has as its target MAP/microtubule affinity-regulating kinase 3 (Homo sapiens) (UniProt P27448). The note with it: at 1 µM.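 Note: reported values are averaged percent inhibition of MARK3.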
Assay [2] concerns the target T1, MAP/microtubule affinity-regulating kinase 4 (Homo sapiens) (UniProt Q96L34).
T1 sequence (whole entry): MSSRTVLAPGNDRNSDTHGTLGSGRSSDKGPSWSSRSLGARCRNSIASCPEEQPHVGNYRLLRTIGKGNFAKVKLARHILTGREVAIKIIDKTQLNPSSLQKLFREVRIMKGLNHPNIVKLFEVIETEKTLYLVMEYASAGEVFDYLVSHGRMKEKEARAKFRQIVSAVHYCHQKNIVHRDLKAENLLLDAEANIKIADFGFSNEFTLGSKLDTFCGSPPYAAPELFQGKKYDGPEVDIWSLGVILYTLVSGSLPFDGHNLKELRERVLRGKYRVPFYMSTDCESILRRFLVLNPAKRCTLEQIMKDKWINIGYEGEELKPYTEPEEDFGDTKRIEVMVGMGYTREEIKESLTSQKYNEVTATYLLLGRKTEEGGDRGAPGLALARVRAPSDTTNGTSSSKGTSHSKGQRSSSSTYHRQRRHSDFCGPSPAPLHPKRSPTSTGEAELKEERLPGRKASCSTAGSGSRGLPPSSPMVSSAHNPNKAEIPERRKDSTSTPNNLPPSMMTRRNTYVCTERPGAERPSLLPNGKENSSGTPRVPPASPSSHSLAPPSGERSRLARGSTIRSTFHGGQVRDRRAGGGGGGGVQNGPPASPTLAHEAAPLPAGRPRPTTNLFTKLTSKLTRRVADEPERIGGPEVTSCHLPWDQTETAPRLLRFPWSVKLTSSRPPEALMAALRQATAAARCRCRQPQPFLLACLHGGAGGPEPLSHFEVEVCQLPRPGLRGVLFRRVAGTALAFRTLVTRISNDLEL
The note with it: at 0.1 µM.

Assay [3] deals with T1, MAP/microtubule affinity-regulating kinase 4 (Homo sapiens). The note with it: at 1 µM.
The target in assay [4] is Maternal embryonic leucine zipper kinase (Homo sapiens) (UniProt Q14680). The note with it: at 0.1 µM.
The target is the same in assay [5]. The note with it: at 1 µM.
Assay [6] addresses MAP kinase-interacting serine/threonine-protein kinase 1 (Homo sapiens) (UniProt Q9BUB5). The following applies: at 0.1 µM.
Assay [7] shares this target. The following applies: at 1 µM.
Assay [8] concerns the target MAP kinase-interacting serine/threonine-protein kinase 2 (Homo sapiens) (UniProt Q9HBH9). The following applies: at 0.1 µM.
For assay [9] the target is unchanged. The following applies: at 1 µM.
Assay [10] has as its target Serine/threonine-protein kinase MARK2 (Homo sapiens) (UniProt Q7KZI7). The following applies: at 0.1 µM.
The target is the same in assay [11]. The following applies: at 1 µM.
Assay [12] has as its target PAS domain-containing serine/threonine-protein kinase (Homo sapiens) (UniProt Q96RG2). The note with it: at 0.1 µM.
The target is the same in assay [13]. The note with it: at 1 µM.
In assay [14] the target is Phosphorylase b kinase gamma catalytic chain, skeletal muscle/heart isoform (Homo sapiens) (UniProt Q16816). The following applies: at 0.1 µM.
Assay [15] shares this target. The following applies: at 1 µM.
The target in assay [16] is T2, Phosphorylase b kinase gamma catalytic chain, liver/testis isoform (Homo sapiens) (UniProt P15735).
T2 sequence (whole entry): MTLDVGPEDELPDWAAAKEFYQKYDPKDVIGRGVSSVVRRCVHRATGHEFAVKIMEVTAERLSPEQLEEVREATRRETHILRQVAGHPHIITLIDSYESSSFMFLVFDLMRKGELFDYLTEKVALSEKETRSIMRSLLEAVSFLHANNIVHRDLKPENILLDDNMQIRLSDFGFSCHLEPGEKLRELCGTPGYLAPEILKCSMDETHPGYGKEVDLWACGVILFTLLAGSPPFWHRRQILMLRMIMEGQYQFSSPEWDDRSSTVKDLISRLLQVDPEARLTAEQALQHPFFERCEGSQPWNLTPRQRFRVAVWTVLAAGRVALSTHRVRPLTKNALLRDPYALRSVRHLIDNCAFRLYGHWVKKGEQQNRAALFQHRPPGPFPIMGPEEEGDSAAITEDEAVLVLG
The note with it: at 0.1 µM.

Assay [17] deals with T2, Phosphorylase b kinase gamma catalytic chain, liver/testis isoform (Homo sapiens). The following applies: at 1 µM.
For assay [18], the target named is Serine/threonine-protein kinase pim-1 (Homo sapiens) (UniProt P11309). The note with it: at 0.1 µM.
For assay [19] the target is unchanged. The note with it: at 1 µM.
In assay [20] the target is Serine/threonine-protein kinase pim-2 (Homo sapiens) (UniProt Q9P1W9). The following applies: at 0.1 µM.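 Note: reported value is the mean percent inhibition of PIM2, measured in the GSK PKIS kinase inhibitor set screen.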
Chain of Serine/threonine-protein kinase pim-2 (Homo sapiens) (Q9P1W9 whole entry, looked up): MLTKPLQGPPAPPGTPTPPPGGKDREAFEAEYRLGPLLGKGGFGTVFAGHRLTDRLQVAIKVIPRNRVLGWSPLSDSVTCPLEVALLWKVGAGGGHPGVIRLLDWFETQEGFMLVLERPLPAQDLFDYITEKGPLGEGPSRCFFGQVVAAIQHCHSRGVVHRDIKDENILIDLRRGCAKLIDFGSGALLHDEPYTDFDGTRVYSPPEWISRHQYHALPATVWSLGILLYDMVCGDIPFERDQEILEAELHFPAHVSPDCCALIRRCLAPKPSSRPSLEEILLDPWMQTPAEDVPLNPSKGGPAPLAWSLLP

Chain of Phosphorylase b kinase gamma catalytic chain, skeletal muscle/heart isoform (Homo sapiens) (Q16816 whole entry, looked up, canonical isoform): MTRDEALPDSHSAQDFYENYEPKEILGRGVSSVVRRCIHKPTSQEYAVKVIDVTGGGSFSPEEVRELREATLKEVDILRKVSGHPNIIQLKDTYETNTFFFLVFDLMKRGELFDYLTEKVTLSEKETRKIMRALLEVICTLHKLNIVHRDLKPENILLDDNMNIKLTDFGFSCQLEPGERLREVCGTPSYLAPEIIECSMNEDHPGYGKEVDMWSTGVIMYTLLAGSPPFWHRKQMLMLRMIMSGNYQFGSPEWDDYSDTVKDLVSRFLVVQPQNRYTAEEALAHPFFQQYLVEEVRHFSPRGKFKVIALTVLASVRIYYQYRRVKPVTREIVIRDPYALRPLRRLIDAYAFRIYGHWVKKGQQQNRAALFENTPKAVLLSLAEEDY
Chain of MAP kinase-interacting serine/threonine-protein kinase 2 (Homo sapiens) (Q9HBH9 whole entry, looked up): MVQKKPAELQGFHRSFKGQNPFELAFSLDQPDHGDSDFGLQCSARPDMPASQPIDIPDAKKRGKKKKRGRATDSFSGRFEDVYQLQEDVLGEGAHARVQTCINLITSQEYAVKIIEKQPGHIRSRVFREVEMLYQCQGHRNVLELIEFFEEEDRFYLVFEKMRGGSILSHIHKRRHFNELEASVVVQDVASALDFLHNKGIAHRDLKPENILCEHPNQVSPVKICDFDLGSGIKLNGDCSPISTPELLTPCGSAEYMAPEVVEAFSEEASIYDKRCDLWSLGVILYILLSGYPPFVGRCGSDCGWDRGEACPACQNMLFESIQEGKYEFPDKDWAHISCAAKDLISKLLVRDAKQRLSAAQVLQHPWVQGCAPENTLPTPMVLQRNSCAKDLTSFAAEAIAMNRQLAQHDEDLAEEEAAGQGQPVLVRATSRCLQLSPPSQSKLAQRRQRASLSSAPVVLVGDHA
Chain of Maternal embryonic leucine zipper kinase (Homo sapiens) (Q14680 whole entry, looked up): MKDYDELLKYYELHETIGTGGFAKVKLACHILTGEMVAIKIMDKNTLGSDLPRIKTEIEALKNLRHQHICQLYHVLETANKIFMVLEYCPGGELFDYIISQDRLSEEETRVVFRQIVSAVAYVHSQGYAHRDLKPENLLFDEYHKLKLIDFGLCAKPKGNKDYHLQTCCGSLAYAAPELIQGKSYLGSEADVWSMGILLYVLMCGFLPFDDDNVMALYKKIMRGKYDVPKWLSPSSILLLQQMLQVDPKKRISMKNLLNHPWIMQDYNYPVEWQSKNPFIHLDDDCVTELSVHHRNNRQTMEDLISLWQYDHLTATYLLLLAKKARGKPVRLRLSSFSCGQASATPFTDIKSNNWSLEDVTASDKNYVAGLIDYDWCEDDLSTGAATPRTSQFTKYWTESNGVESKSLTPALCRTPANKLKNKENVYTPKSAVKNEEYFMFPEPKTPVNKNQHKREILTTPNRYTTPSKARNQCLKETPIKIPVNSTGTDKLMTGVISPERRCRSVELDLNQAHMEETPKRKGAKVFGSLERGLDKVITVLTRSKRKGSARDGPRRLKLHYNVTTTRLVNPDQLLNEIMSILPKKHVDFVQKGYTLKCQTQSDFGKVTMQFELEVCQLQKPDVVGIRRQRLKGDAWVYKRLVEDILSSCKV
Chain of Serine/threonine-protein kinase MARK2 (Homo sapiens) (Q7KZI7 whole entry): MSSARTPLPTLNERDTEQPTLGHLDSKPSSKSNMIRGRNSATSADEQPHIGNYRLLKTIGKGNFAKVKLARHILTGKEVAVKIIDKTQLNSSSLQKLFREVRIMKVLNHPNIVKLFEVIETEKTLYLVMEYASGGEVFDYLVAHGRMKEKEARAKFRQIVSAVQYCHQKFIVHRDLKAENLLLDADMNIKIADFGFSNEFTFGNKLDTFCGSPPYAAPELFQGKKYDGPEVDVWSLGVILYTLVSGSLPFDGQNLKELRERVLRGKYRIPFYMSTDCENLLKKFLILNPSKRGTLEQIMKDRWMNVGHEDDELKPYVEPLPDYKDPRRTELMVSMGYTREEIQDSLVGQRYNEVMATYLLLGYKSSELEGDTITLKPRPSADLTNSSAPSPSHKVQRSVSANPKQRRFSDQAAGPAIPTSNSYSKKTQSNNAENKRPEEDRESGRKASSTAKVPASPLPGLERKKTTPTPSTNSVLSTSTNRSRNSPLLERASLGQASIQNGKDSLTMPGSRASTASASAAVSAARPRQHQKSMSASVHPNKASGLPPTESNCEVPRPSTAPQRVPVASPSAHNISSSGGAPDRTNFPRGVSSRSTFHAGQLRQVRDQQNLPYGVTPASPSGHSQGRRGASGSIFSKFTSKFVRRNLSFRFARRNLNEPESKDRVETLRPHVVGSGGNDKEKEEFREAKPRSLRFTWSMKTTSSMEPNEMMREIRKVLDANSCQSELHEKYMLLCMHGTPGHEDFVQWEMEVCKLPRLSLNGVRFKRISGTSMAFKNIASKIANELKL
Chain of Serine/threonine-protein kinase pim-1 (Homo sapiens) (P11309 whole entry, looked up): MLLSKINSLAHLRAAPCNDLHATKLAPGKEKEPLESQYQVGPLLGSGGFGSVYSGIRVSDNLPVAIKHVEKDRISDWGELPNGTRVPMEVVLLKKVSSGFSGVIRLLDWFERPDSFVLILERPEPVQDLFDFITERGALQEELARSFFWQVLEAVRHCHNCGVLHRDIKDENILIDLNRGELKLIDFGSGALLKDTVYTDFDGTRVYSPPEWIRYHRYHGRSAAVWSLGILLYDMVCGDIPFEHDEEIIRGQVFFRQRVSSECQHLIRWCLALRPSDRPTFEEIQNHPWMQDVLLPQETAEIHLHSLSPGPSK
Chain of MAP/microtubule affinity-regulating kinase 3 (Homo sapiens) (P27448 whole entry, looked up): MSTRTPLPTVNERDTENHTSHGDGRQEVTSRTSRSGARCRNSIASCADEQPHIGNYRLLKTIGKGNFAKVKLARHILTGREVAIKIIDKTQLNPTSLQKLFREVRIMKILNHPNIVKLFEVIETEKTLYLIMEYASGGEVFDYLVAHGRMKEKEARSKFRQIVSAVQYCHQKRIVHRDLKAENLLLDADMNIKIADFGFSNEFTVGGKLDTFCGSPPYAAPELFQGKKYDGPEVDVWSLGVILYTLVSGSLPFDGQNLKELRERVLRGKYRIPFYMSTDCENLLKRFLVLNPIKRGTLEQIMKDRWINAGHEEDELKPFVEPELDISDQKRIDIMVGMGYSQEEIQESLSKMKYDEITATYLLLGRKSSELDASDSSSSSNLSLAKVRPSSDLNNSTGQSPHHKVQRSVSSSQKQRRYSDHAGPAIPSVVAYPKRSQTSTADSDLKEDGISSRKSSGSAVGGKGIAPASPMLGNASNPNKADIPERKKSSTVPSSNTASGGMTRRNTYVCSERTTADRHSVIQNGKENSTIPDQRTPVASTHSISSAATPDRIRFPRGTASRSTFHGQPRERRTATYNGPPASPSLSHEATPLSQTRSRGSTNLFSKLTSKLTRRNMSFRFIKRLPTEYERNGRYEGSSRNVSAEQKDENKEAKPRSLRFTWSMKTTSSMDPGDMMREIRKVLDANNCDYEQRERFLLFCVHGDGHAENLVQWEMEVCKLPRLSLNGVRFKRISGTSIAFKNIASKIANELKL
Chain of PAS domain-containing serine/threonine-protein kinase (Homo sapiens) (Q96RG2 whole entry, the tested form may be a part): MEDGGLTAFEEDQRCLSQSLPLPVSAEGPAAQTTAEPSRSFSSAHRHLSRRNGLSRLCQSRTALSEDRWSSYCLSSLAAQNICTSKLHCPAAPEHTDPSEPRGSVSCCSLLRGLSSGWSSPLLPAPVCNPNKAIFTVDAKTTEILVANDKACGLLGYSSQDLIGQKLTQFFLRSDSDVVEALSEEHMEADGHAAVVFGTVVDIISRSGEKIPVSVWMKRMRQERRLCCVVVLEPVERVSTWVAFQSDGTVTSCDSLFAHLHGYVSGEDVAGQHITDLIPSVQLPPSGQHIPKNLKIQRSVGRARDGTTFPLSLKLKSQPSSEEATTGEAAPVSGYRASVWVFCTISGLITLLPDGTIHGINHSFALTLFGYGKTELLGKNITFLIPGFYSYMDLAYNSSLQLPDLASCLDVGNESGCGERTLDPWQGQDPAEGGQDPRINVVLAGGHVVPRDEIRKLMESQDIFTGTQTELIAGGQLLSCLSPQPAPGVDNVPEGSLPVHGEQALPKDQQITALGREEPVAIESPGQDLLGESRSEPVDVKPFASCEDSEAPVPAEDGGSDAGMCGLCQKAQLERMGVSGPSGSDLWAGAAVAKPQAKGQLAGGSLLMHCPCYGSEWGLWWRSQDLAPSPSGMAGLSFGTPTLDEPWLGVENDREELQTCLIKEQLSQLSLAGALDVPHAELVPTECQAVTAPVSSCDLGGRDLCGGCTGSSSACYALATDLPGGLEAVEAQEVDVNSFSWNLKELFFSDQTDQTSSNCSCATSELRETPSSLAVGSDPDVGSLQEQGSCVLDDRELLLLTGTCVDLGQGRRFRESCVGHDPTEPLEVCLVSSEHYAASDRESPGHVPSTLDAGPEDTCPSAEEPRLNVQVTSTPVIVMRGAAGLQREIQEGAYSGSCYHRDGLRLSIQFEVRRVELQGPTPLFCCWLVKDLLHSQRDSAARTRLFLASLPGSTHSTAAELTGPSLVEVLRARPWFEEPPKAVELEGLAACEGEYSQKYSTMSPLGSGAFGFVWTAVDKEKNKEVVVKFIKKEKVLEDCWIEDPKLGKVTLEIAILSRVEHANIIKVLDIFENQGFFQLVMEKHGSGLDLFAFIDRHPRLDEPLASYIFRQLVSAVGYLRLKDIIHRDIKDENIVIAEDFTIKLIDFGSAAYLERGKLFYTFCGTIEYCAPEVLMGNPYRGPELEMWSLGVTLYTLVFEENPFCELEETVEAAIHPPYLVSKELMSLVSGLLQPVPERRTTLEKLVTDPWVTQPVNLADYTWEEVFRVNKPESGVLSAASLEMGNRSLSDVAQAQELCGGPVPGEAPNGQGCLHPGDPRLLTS

In general, inhibition refers to the relative decrease from the control value, in per cent. On to `COc1cc2ncn(-c3cc(O[C@@H](C)c4ccccc4Cl)c(C(N)=O)s3)c2cc1OC`, for which the inhibition in assay [1] came out at 8.06%; in [2], 2.88%; in [3] it was 7.69%; in assay [4] it was 4.41%; in assay [5], 9.71%; in [6], 1.25%. Besides, the inhibition is 2.74% in [7]; -0.9% in assay [8]; 7.84% in assay [9]; 1.49% in [10]; 5.29% in assay [11]; 0.19% in [12]. The inhibition in assay [13] is 1.28%; in assay [14], 5.83%; in assay [15] it was 8.24%; in assay [16], 6.55%; in assay [17], 6.6%; in [18], -0.02%. The inhibition in [19] is 1.8%; in [20], -0.11%.

On to `O=C1NC(=O)C(N2CCc3ccccc32)=C1c1ccc(Cl)cc1`, for which the inhibition worked out at 2.11% in assay [1]; 3.11% in assay [2]; 2.16% in assay [3]; 4.84% in assay [4]; 6.67% in assay [5]; 2.34% in [6]. The inhibition in [7] turned out to be 3.78%; in assay [8], 1%; in assay [9], 3.38%; in assay [10], 0.05%; in assay [11], 2.02%; in [12], 0.1%. The inhibition in assay [13] was -1.5%; in assay [14] it was 3.36%; in assay [15] it was 5.29%; in [16], 4.72%; in assay [17] it was 2.26%; in assay [18], 0.92%. The results for the inhibition in assay [19] and in assay [20] were 1.27% and 0.55%, respectively.

On to `COC(=O)Nc1nc2cc(Oc3ccc(NC(=O)Nc4cccc(C(=O)O)c4)cc3)ccc2[nH]1`, for which the inhibition in [1] was 3.98%; in assay [2], -0.3%; in [3], 1.97%; in assay [4] it was -0.21%; in assay [5], 0.37%; in assay [6], -0.48%. Further, the inhibition is 8.3% in assay [7]; 0.28% in [8]; 3.85% in assay [9]; -2.31% in [10]; 0.87% in assay [11]; 0.9% in assay [12]. Also, the inhibition in assay [13] was 1.66%; in [14], -0.77%; in [15] it was 11.2%; in [16], 1.36%; in assay [17] it was 4.11%; in [18] it was -0.3%. Besides, the inhibition was 0.62% in assay [19] and -4.42% in [20].

Take `NCc1ccc(-c2nc(-c3ccc(Cl)c(O)c3)c(-c3ccncc3)[nH]2)cc1`: the inhibition is 5.09% in assay [1]; 0.06% in assay [2]; 2.57% in [3]; 0.75% in assay [4]; -1.02% in assay [5]; -2.18% in assay [6]. Further, the inhibition in assay [7] is 6.58%; in [8], 1.14%; in assay [9], 4.8%; in assay [10], -0.38%; in assay [11], 2.58%; in assay [12], 0.34%. Besides, the inhibition in [13] is -0.1%; in assay [14] it was 0.14%; in assay [15], 3.18%; in assay [16] it was 0.02%; in assay [17], -1.08%; in [18], 1.18%. Moreover, the inhibition is 0.18% in [19] and -0.05% in assay [20].

In the case of `COc1ccc(COc2ccc(Cc3cnc(N)nc3N)cc2OC)cc1`, the inhibition in [1] was 2.06%; in [2] it was 2.83%; in assay [3], 1.47%; in [4] it was 0.82%; in assay [5], -1.43%; in assay [6], 10.8%. For the same compound, the inhibition came to 0.82% in assay [7]; 3.14% in assay [8]; 0.25% in [9]; 1.26% in [10]; 3.13% in [11]; 1.77% in [12]. Also, the inhibition in assay [13] is 0.54%; in assay [14], -0.96%; in assay [15], 1.56%; in assay [16], 1.58%; in assay [17], -1.66%; in assay [18] it was 1.34%. Also, the inhibition in assay [19] amounted to 0.49%; in assay [20] it was 2.71%.

As for `CS(=O)(=O)CCNCc1nc(-c2ccc3ncnc(Nc4ccc(F)c(Cl)c4)c3c2)cs1`, the inhibition in assay [1] was -1.39%; in assay [2] it was -0.14%; in [3], 0.31%; in assay [4] it was -1.18%; in assay [5] it was 3.48%; in [6], 10.6%. Also, the inhibition was 50.4% in assay [7]; 13.4% in [8]; 55.7% in assay [9]; -0.48% in assay [10]; 0.61% in [11]; 1% in assay [12]. Besides, the inhibition in assay [13] is 0.68%; in assay [14] it was 1.09%; in [15] it was 4.69%; in assay [16], 3.04%; in assay [17], 3.64%; in assay [18] it was 1.43%. Further, the inhibition was 9.19% in assay [19] and -0.24% in assay [20].
